The record followed here is PubChem BioAssay.

Results filed as inconclusive are left out. Calls of active or inactive are those of the source. Unless noted, cut-off not given; nearly all actives show AC50 up to about 30 µM.

A short description of assay [1]: growth inhibition of DIPG glioma cells, dose response, cell-based, SU-DIPG-XIII, MIPE4.0, CellTiter-Glo, qHTS (AID 1347061; cut-off not given, nearly all actives have AC50 up to about 37 µM;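 further: cells exposed to compound for 48 hours before readout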). The following applies: SU-DIPG-XIII viability, CellTiter-Glo ATP luminescence. A general note: In ATP-based viability assays light output follows the ATP content of the culture.
Assay [2] can be described thus: growth inhibition of DIPG glioma cells, dose response, cell-based, JHH-DIPG-1, MIPE4.0, CellTiter-Glo, qHTS (AID 1347062; cut-off not given, nearly all actives have AC50 up to about 27 µM). The following applies: JHH-DIPG-1 viability, CellTiter-Glo ATP luminescence.
The nature of assay [3]: growth inhibition of DIPG glioma cells, dose response, cell-based, SU-DIPG-IV, MIPE4.0, CellTiter-Glo, qHTS (AID 1347063).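 Further: compound exposure lasted 48 hours before the viability readout.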 The following applies: SU-DIPG-IV viability, CellTiter-Glo ATP luminescence.
Assay [4] is described as follows: SU-DIPG-VI glioma cell viability, MIPE4.0 library, CellTiter-Glo luminescence, qHTS (AID 1347066).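 Further: cells exposed to compound for 48 hours before readout.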 Particulars: CellTiter-Glo ATP luminescence.
The nature of assay [5]: SU-DIPG-XXV glioma cell viability, MIPE5.0 library, qHTS (AID 1347068; cut-off not given, nearly all actives have IC50 up to about 30 µM). (qHTS replaces the single test concentration by a dilution series.)
Assay [6] can be described thus: sensitizers of A549 cells to miR-34 induction, primary screen, imaging, A549 dox-inducible miR-34, nuclei and caspase counts (AID 1347080;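 active means compounds whose cell count with miR-34 switched on is under 0.7 times the count with it off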). The following applies: A549 miR-34 inducible, Hoechst nuclei count, 48 h.
The nature of assay [7]: survival rescue of mitochondrial mutant cells in low glucose, primary screen, MELAS cybrids, Rieske KO mouse fibroblasts, CellTiter-Glo (AID 1508586;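 active means mean z-score across replicates of 1.96 or higher in either the MELAS or the Rieske mutant cell line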;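 further: z relative to plate mean and SD of compound and empty wells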).
A short description of assay [8]: LFS_MB_P medulloblastoma growth inhibition, cell-based, chromothripsis tumors, cisplatin or BGB combos (AID 1671449; in the data active means inhibition above about 80%;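 further: cells exposed for 96 hours; 0% = vehicle DMSO and 100% = killing by high DMSO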). Particulars: LFS_MB_P medulloblastoma cells.
A short description of assay [9]: HDN33 neuroblastoma growth inhibition, cell-based, chromothripsis tumors, cisplatin or BGB combos (AID 1671450; in the data active means inhibition above about 80%;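 further: cells exposed to compound for four days; 0% = vehicle DMSO and 100% = cell killing by high DMSO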). The following applies: HDN33 neuroblastoma cells, stronger effect = higher value.
The nature of assay [10]: ICB984 medulloblastoma cell growth inhibition, synergistic combos for chromothripsis tumors, cisplatin or BGB combos (AID 1671451; call rule not given here;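 further: cells exposed for 96 hours before readout; 0% = vehicle DMSO and 100% = killing by high DMSO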). The following applies: ICB984 medulloblastoma cells, drug combinations, stronger effect = higher value.
A short description of assay [11]: HTB85 osteosarcoma cell growth inhibition, synergistic combos for chromothripsis tumors, BGB or cisplatin IC20 combos (AID 1671453; in the data active means inhibition above about 80%;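 further: cells exposed for 96 hours before readout; 0% = vehicle DMSO and 100% = high DMSO killing control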). The following applies: HTB85 osteosarcoma cells, drug combinations, stronger effect = higher value.
A short description of assay [12]: MDA-MB-436 breast carcinoma cell growth inhibition, synergistic combos for chromothripsis tumors, BGB or cisplatin combos (AID 1671458; call rule not given here;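 further: cells exposed for 96 hours; 0% = vehicle DMSO and 100% = killing by high DMSO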). The following applies: MDA-MB-436 breast carcinoma growth inhibition, drug combinations, stronger effect = higher value.
Assay [13] in a line: growth inhibition of BT084 medulloblastoma cells, cell-based, ICGC_MB145, cisplatin and BGB IC40 combos (AID 1671461; in the data active means inhibition above about 80%;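 further: cells exposed to drugs for 96 hours; 0% = vehicle DMSO and 100% = high DMSO full killing control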). The following applies: drug combinations, stronger effect = higher value.
Assay [14] in a line: growth inhibition of RCMB18 medulloblastoma cells, cell-based, cisplatin and BGB IC40 combos (AID 1671462; in the data active means inhibition above about 80%;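 further: cells exposed to compound for four days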). The following applies: stronger effect = higher value.
Assay [15] is described as follows: growth inhibition of CRL1545 osteosarcoma cells, cell-based, cisplatin and BGB IC20 combos (AID 1671464; in the data active means inhibition above about 80%;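 further: cells exposed to compound for 96 hours before readout; 0% = vehicle DMSO and 100% = high DMSO killing control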). The following applies: stronger effect = higher value.
The mark [16] stands for this setting: stronger effect = lower value, cell number ratio, induced over uninduced.
The mark [17] stands for this setting: measured here: relative caspase fold change +Dox/-Dox.
Where [18] appears, read: measured here: total cells with miR-34 induction, stronger effect = lower value.
[19] abbreviates: measured here: total cells without miR-34 induction.
[20] abbreviates: MELAS cybrid survival, CellTiter-Glo 48 h, stronger effect = higher value.
[21] abbreviates: Rieske KO mouse fibroblast survival, CellTiter-Glo 72 h.
[22] abbreviates: measured here: with BGB IC20 combination, at 0.5 µM.
[23] abbreviates: measured here: with cisplatin IC20 combination, at 0.5 µM.

For the compound `CCCCCCCCCCCCc1ccc(S(=O)(=O)Nc2nncs2)cc1`, the result in assay [1], in assay [2], in assay [3], in [4] and in assay [5] was inactive. For the same compound, the values for the fold change in assay [6] (setting [16]) and in [6] (setting [17]) were 0.927 (inactive) and 1.16, respectively. In addition, the cell count in [6] (setting [18]) was 8010; in assay [6] (setting [19]), 8650. Further, the z-score in assay [7] (setting [20]) was 0.533 (inactive); in assay [7] (setting [21]), 0.0837.

As for `COc1cc2c(cc1OC)[C@@H]1Cc3ccc(OC)c(OC)c3CN1CC2`, the outcome in [1], in assay [2], in assay [3] and in assay [4] was inactive. In addition, the figures for the fold change in [6] (setting [16]) and in [6] (setting [17]) were 0.902 (inactive) and 0.654, respectively. Also, the cell count in assay [6] (setting [18]) is 9170; in assay [6] (setting [19]) it was 10200. The z-score is -0.395 (inactive) in assay [7] (setting [20]) and 0.428 in assay [7] (setting [21]).

`OC[C@H]1O[C@@H](OCCc2ccc(O)cc2)[C@H](O)[C@@H](O)[C@@H]1O`: the compound was called inactive in assay [1], in assay [2], in assay [3] and in [4].

As a reminder, the inhibition is the relative decrease from the control value, in per cent. On to `O=C(O)CO.[NH2-].[NH2-].[Pt+2]`, for which the compound was called inactive in assay [1], in assay [2], in [3] and in assay [4]. Further, the inhibition in assay [8] (at 0.5 µM, stronger effect = higher value) was -35.8% (inactive); in assay [8] (measured here: combination with BGB IC20, at 0.005 µM), -22.6%; in assay [8] (measured here: combination with BGB IC40, at 0.005 µM), -55.5%; in assay [8] (measured here: combination with BGB IC40, at 0.05 µM) it was -20.9%; in assay [8] (measured here: combination with cisplatin, at 0.5 µM, stronger effect = higher value), -40.8%; in assay [8] (measured here: combination with cisplatin, at 5 µM, stronger effect = higher value), -22.9%. In addition, the inhibition in [9] (BGB combo, at 5 µM) was -38.9%; in assay [9] (at 0.5 µM) it was 11.9% (inactive); in assay [9] (cisplatin combo, at 5 µM), 6.72%; in assay [9] (setting [22]), 3.13%; in assay [9] (setting [23]), 36.3%; in assay [9] (single agent, at 5 µM), -22.5%. Also, the inhibition in assay [10] (BGB IC20 combo, at 0.005 µM) was -33.3%; in [10] (BGB IC40 combo, at 0.005 µM), -24.4%; in assay [10] (BGB IC40 combo, at 0.05 µM) it was -27.5%; in assay [10] (at 0.5 µM), -23.1% (inactive); in [10] (cisplatin combo, at 0.05 µM), -34.1%; in assay [10] (cisplatin combo, at 0.5 µM), -33.3%. Besides, the inhibition was -25.6% in assay [10] (cisplatin combo, at 5 µM); -2.84% in assay [10] (measured here: 5 uM single agent, at 5 µM); 1.55% (inactive) in [11] (at 0.5 µM); 26.1% in assay [11] (measured here: with BGB IC20, at 0.5 µM); -2.11% in assay [11] (measured here: with BGB IC20, at 5 µM); -15.5% in [11] (measured here: with cisplatin IC20, at 0.5 µM). Also, the inhibition in assay [11] (measured here: with cisplatin IC20, at 5 µM) was -7.66%; in [11] (single agent, at 5 µM), -0.083%; in assay [12] (at 0.5 µM), -15.3% (inactive); in assay [12] (measured here: BGB combination, at 0.5 µM) it was -9.4%; in assay [12] (measured here: BGB combination, at 5 µM), 1.16%; in assay [12] (measured here: cisplatin combination, at 0.5 µM), -35.5%. Moreover, the inhibition in [12] (measured here: cisplatin combination, at 5 µM) is -23.8%; in [13] (at 0.5 µM), -4.94% (inactive); in [13] (cisplatin combination, at 0.5 µM), 2.17%; in assay [13] (cisplatin combination, at 5 µM), -267%; in assay [13] (measured here: BGB IC40 combination 0.05 uM, at 0.05 µM), -15.1%; in assay [13] (single agent, at 5 µM), -4.36%. The inhibition in assay [14] (at 0.5 µM) was -16.2% (inactive); in assay [14] (cisplatin combo, at 5 µM) it was 4.38%; in [14] (measured here: BGB IC40 combination, at 0.05 µM) it was -28.2%; in assay [14] (measured here: combination with cisplatin, at 0.5 µM) it was 6.48%; in assay [14] (single agent, at 5 µM) it was -8.12%; in assay [15] (at 0.5 µM), -2.61% (inactive). Moreover, the inhibition is -12.1% in assay [15] (setting [22]); 0.578% in assay [15] (setting [23]); -10.5% in [15] (single agent, at 0.05 µM); -18% in [15] (single agent, at 5 µM).
